Compound activity from PubChem BioAssay.
GDH-TPI counter-1 – GDH-TPI coupling enzyme inhibitors, primary screen, artefact control for M. tuberculosis FBA inhibitor project, biochemical, absorbance, full deck | GDH-TPI coupled enzyme counterscreen, NADH absorbance | inhibition, % at 4.8 µM | actives 1.2% (n = 360,000) | AID 588335, 2011; in the data active = inhibition above about 30%
3CLpro inhibitor – SARS-CoV 3CLpro protease inhibitors, primary screen, biochemical, quenched FRET. recombinant SARS-CoV 3CLpro, quenched FRET peptide cleavage. inhibition, % at 6 µM. actives 0.14% (n = 290,000). Replicase polyprotein 1ab (Severe acute respiratory syndrome coronavirus), P0C6X7; in the data active = inhibition above about 12%
PrPC TRFRET – inhibitors of human cell surface prion protein PrPC, primary screen, cell-based, TR-FRET; inhibition, % at 13.8 µM; TR-FRET read-out; actives 0.43% (n = 370,000); Major prion protein (Homo sapiens), P04156; in the data active = inhibition above about 24%
Mtb FBA inh – Mtb FBA enzyme inhibitors, primary screen, biochemical, fluorescence, strain H37Rv | Fructose-bisphosphate aldolase (Mycobacterium tuberculosis (strain ATCC 25618 / H37Rv)), … | purified M. tuberculosis FBA, fluorescence read-out | inhibition, % at 1 µM | actives 2.3% (n = 360,000) | AID 588726, 2011
Target sequence (P9WQA3 whole entry, looked up): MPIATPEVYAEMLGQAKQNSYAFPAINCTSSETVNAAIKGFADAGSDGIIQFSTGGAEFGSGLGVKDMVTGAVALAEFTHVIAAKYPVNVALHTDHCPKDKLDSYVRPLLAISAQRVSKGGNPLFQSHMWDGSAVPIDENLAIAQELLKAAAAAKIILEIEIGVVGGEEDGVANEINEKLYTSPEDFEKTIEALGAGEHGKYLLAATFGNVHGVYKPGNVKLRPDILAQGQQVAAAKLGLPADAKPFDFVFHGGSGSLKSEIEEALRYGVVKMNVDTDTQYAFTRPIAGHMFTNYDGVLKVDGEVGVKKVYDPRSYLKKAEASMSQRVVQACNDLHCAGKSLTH
BH1578 lux ind – inducers of Vibrio cholerae quorum light production without autoinducers, primary screen, BH1578 luxS cqsA deficient, single point. actives 0.16% (n = 350,000). AID 588436, 2011. V. cholerae BH1578 lux reporter, luminescence, 6 h. activation, % at 18.7 µM; in the data active = activation mostly above about 9.7%, no sharp cut-off
Mtb FBA confirm – M. tuberculosis aldolase blockers, biochemical, fluorescence, strain H37Rv, confirmation; shares compounds with Mtb FBA inh; purified M. tuberculosis FBA, fluorescence read-out; inhibition, % at 1 µM; actives 78% (n = 5,600)
GDH-TPI counter-2 – GDH-TPI coupling enzyme inhibitors, artefact control for M. tuberculosis FBA inhibitor project, biochemical, fluorescence, high throughput | GDH-TPI coupled enzyme counterscreen | shares compounds with Mtb FBA inh | actives 81% (n = 5,600) | inhibition, % at 1 µM; in the data active = inhibition above about 10%
Large screens that a line does not name were inactive (follow-up assays come after a bar, where shown). A selection: hits, their analogues and other compounds. The true share with any hit is near 3.9%. Rule as the data show it, unless noted: active = inhibition above about 27%; inactive = the rest.

COCCNc1oc(-c2ccco2)nc1S(=O)(=O)c1ccccc1	none (no result: PrPC TRFRET)
CCCCNc1ncnc2sc3c(c12)CCN(CCC)C3	Mtb FBA inh 34 | Mtb FBA confirm 99 | GDH-TPI counter-2 89
Cc1cc2cc(C(c3nnnn3Cc3ccccc3)N3CCc4ccccc43)c(=O)[nH]c2cc1C (centres undefined)	none
COc1cc2[nH]c(C(=O)Nc3ccc4c(c3)OCCO4)cc2c(OC)c1OC	none
Cc1cccc2nc(-c3cccnc3)c(NCCC(C)C)n12	Mtb FBA inh 29 | Mtb FBA confirm active | GDH-TPI counter-2 active
COc1ccc(-c2c(-c3ccccc3OC)oc3ccccc23)cn1	none (no result: 3CLpro inhibitor)
C[C@@H]1[C@H](O)C[C@@]23COC(=O)C2=CCCC3[C@@]1(C)CCC1COC(=O)C1 (some centres undefined)	none (no result: 3CLpro inhibitor)
COC(=O)C1=CN(Cc2ccc(OC)cc2)C=C(C(=O)OC)C1c1ccsc1	Mtb FBA inh 97.9 | Mtb FBA confirm 130.9 | GDH-TPI counter-2 86.5
Cn1c(=O)c(=O)n(C)c2cc(N3CCOCC3)c(NS(=O)(=O)c3ccc(Br)cc3)cc21	none
COc1ccccc1N1CCN(CC(=O)Nc2nc(C)c(C(=O)N(C)C)s2)CC1	none
Cc1cccc(-c2nc(C#N)c(NC3CCCCC3)o2)c1	Mtb FBA inh 96 | Mtb FBA confirm 35 | GDH-TPI counter-2 27
COc1ccc(S(=O)Cc2ccc(C(=O)NCc3cccc(OC)c3)o2)cc1 (centres undefined)	Mtb FBA inh 29 | Mtb FBA confirm 58 | GDH-TPI counter-2 42
O=C(COC(=O)CCc1c[nH]c2ccccc12)Nc1ccccc1	none (no result: 3CLpro inhibitor)
NC(=O)c1ccc(NC(=O)COC(=O)CCN=C2NS(=O)(=O)c3ccccc32)cc1	none (no result: 3CLpro inhibitor)
CCN(CC)c1ccc2c(C)c(CO)c(=O)oc2c1	Mtb FBA inh 49.4 | Mtb FBA confirm active | GDH-TPI counter-2 active
O=C(Nc1ccnc(-c2ccncc2)n1)c1ccc(Cl)cc1	none
CC(=O)CSc1ncnc2sc3c(c12)CCC(C)C3 (centres undefined)	none
CNc1nc(-c2cccs2)cc(C(F)(F)F)c1C#N	Mtb FBA inh 58 | Mtb FBA confirm 78 | GDH-TPI counter-2 54
O=C(Nc1cccc(S(=O)(=O)N2CCCCCC2)c1)C1CCC1	none (no result: 3CLpro inhibitor)
O=C(NC1=NCCS1)c1ccc(Cl)cc1	none
CCCCn1c(-c2ccc(OC)cc2)nc2c(=O)n(C)c(=O)[nH]c21	Mtb FBA inh 58 | Mtb FBA confirm 107 | GDH-TPI counter-2 106
Cc1c(OC(C)C(=O)NCCCN2CCOCC2)ccc2c3c(c(=O)oc12)CCC3 (centres undefined)	none
CCCCN(CC)CCNC(=O)c1cc2c(=O)n(C)c3ccccc3c2s1	Mtb FBA inh 49 | Mtb FBA confirm 181 | GDH-TPI counter-2 144
CN(c1ccccc1)c1nc(N)c(C#N)c(CC#N)c1C#N	none
O=C(CCCSc1ccccc1)Nc1nc(-c2ccco2)c(-c2ccco2)s1	none
CSCCNC(=O)C1(C)CCN1C(=O)c1cc(C)n(C)n1 (centres undefined)	none (no result: 3CLpro inhibitor)
C/C(=C\COc1ccc2ccc(=O)oc2c1)CC[C@@H](O)C(C)(C)O	Mtb FBA inh 83 (no result: 3CLpro inhibitor) | Mtb FBA confirm inactive | GDH-TPI counter-2 inactive
Cc1cc2c(c(=O)o1)[C@@]1(C(=O)N(C)c3ccccc31)C1=C(CCC1=O)O2	none (no result: GDH-TPI counter-1, 3CLpro inhibitor, Mtb FBA inh, BH1578 lux ind)
COc1cc(OC)cc(C(=O)NCCCNC(=O)c2ccccn2)c1	none
COc1ccc(-c2ccc(C(=O)C3CC3)cc2)cc1	Mtb FBA inh 60 | Mtb FBA confirm 52 | GDH-TPI counter-2 44
CCOC(=O)N1CCN(C(=O)COC(=O)c2oc3ccc(OC)cc3c2C)CC1	Mtb FBA inh 48 | Mtb FBA confirm active | GDH-TPI counter-2 active
